Source: PubChem
FBW7 activator: FBW7 E3 ligase activators, primary screen, biochemical, AlphaScreen, human; normalized activity (activation), % at 26.1 µM; 650,000 tested, 0.13% active; F-box/WD repeat-containing protein 7 (Homo sapiens), Q969H0; AID 1259310, 2017; AlphaScreen FBW7–phospho-cyclin E peptide binding, activator screen; in the data active = normalized activity above about 1.9%;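 also: purified mutant Fbw7 with reduced substrate affinity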
TEAD-YAP inh: TEAD-YAP interaction inhibition, primary screen, TEAD-YAP interaction inhibitor project, luminescence, HEK-TIYL cells; 640,000 tested, 1.4% active; AID 1259422, 2018; TEAD-Gal4/YAP UAS-luciferase luminescence; inhibition, % at 9.12 µM; in the data active = inhibition above about 32%;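 also: 0% = median of test compound wells and 100% = reference inhibitor wells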
MITF primary: MITF inhibitors, primary screen, biochemical, AlphaScreen, human; 650,000 tested, 0.91% active; inhibition, % at 2.6 µM; AlphaScreen MITF homodimerization, bead proximity signal; AID 1259374, 2018; Microphthalmia-associated transcription factor (Homo sapiens), O75030; in the data active = inhibition above about 50%;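 also: 0% = vehicle wells with protein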
GPR151 ag: activators of human GPR151, primary screen, cell-based, PathHunter beta-arrestin, luminescence; AID 1508602, 2020; G-protein coupled receptor 151 (Homo sapiens), Q8TDV0; 650,000 tested, 1% active; PathHunter beta-arrestin GPR151 cells; activation, % at 11.2 µM; in the data active = activation above about 4.9%;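 also: 0% = median of compound wells and 100% = cells with positive control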
Target sequence (Q8TDV0 whole entry, looked up): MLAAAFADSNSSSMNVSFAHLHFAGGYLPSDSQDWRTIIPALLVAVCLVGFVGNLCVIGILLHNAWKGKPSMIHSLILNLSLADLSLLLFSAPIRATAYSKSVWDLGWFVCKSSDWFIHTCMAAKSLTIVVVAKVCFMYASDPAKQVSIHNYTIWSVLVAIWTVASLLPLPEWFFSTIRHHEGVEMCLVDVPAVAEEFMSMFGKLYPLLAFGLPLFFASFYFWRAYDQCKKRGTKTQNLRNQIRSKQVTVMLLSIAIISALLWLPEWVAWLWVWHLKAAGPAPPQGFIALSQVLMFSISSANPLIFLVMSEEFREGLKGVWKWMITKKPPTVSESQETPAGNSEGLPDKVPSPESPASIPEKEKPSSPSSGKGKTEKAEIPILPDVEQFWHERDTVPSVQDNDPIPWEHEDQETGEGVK
* hit, by the source's call. Rows were chosen to be rich in hits. Some 3.5% of all compounds tested hit in one or more screens of this group.

SMILES	FBW7 activator	TEAD-YAP inh	MITF primary	GPR151 ag
CCN=C1S/C(=C\c2ccc(-c3cccc(C(=O)O)c3)o2)C(=O)N1CC	0	34*	8	1
C=CCc1cccc(C)c1OCCCN1CCN(C)CC1	0	0	43	-2
Cc1cccc2cc3c(nc12)OCC(=O)N(Cc1ccccc1)C3	26*	58*	14	0
c1ccc(CNc2ccc3ncc(-c4cc5ccccc5o4)n3n2)nc1	0	3	4	0
CCOC(=O)c1[nH]c(C)c(C(=O)Nc2ccc(OC)cc2OC)c1C	0	44*	6	1
CCN=c1scc(-c2ccccc2)n1/N=C/c1ccccn1	-1	55*	1	-2
COc1ccccc1C(NC(=O)Cc1ccccc1)c1ccc2cccnc2c1O (stereo unspecified)	-1	29	22	0
O=C(O)/C=C/c1cccc(-c2cnn3c(N4CCC[C@H]4CO)ccnc23)c1	-1	50*	-3	-3
COC(=O)c1c(NC(=O)/C(C#N)=C/c2ccccc2)sc2c1CCCC2	0	9	8	2
COc1ccc(OC)c(/C=C2\C(=O)ON=C2c2ccccc2)c1	0	-8	77*	0
Nn1c(Cc2ccccc2F)nnc1SCc1cc(=O)oc2cc(O)c(O)cc12	-1	6	95*	-1
N/C(=N\c1nc2ccccc2o1)NC(=O)Nc1ccc(Cl)cc1	0	-7	1	1
C=CCNc1cc(-c2ccccn2)nc(-c2ccccn2)n1	-1	50*	115*	1
Cn1c(=O)[nH]c(=O)c2c1nc(N1CCOCC1)n2CCSc1nc2ccccc2o1	0	-8	-16	-2
O=C(NC1CC1)c1ccc(-c2nc(NCCN3CCOCC3)c3ncn(-c4ccsc4)c3n2)cc1	0	37*	4	2
COC(=O)c1ccc(NC(=O)CSc2nnc(COc3ccc4ccccc4c3)o2)cc1	0	8	0	1
O=C(CN1Cc2ccccc2OC(c2ccccc2)C1)NCc1ccco1 (stereo unspecified)	0	5	-9	3
O=C(c1cc([N+](=O)[O-])ccc1N1CCCCC1)N1CCN(c2ccccc2)CC1	0	48*	-1	1
O=[N+]([O-])c1ccc(Sc2nnc(Cc3ccccc3)o2)nc1	0	57*	-2	1
COc1ccc(NC(=O)C2CCCCC2C(=O)O)c([N+](=O)[O-])c1 (stereo unspecified)	0	4	2	1
CCOc1ccccc1N1CCN(C(=O)C2CCN(Cc3ccccc3O)CC2)CC1	0	9	62*	-1
c1ccc2c(c1)CCN(c1nc(NCCN3CCOCC3)c3ncn(-c4ccsc4)c3n1)C2	0	-1	10	0
Fc1ccc(C2=NNC(=NC3CC3)SC2)cc1F	0	65*	3	-7
COC(=O)c1ccc(NC(=O)CN2CCN(C(=O)c3ccco3)CC2)cc1	0	24	2	-1
CN(C)c1ccc(/C=C/C(=O)NC(=O)c2ccccc2OC(=O)c2ccccc2)cc1	0	6	-8	-6
SMILES	FBW7 activator	TEAD-YAP inh	MITF primary	GPR151 ag
COc1cc(C(=O)Nc2ccccc2-c2nnn(CC(N)=O)n2)cc(OC)c1OC	0	10	3	0
Cc1cc(NC(=O)c2ccc(Br)cc2)c(C)cc1O	0	24	-9	2
O=C(NCCOC12CC3CC(CC(C3)C1)C2)c1cc([N+](=O)[O-])ccc1Cl	0	33*	7	-1
CCOC(=O)C1(Cc2ccc(Cl)cc2)CCN(CC)CC1	0	-4	11	0
COc1ccc(-c2cc(N3CCCN(C)CC3)ncn2)cc1	0	-14	10	-1
O=C(CNCc1cccnc1)Nc1ccccc1	0	0	40	0
COc1ccccc1/C=C/C=N\NC(=O)CCn1cnc2ccccc21	0	53*	-13	0
Cc1cc(NC(=O)C(C)NCc2ccc(F)cc2)no1 (stereo unspecified)	0	-42	14	1
C=CCn1c(-c2ccc(C)cc2)cccc1=O	0	-10	1	0
O=C(O)c1ccc(NC(=S)NC(=O)c2ccccc2[N+](=O)[O-])cc1Cl	0	3	9	-1
